Test results published in PubChem BioAssay (Tox21).
Records with an inconclusive call do not appear. Calls of active or inactive are those of the source. Calls come from the whole dose curve.

Assay: qHTS assay to identify small molecule agonists of the NFkB signaling pathway - cell viability counter screen (AID 1159515); note: nearly all actives have a fitted effect of over 55% in size
Details: NFkB-bla ME-180 viability, CellTiter-Glo luminescence, 5 h; series mostly up to 61 µM
Description: National Center for Advancing Translational Sciences [NCATS]
NIH Chemical Genomics Center [NCGC]
U.S. Environmental Protection Agency [EPA]
National Institutes of Environmental Health Sciences [NIEHS]
National Toxicology Program [NTP]
U.S. Food and Drug Administration [FDA]
Transcription factors and their stimulated target gene expression play pivotal roles across many cellular processes including responses to environmental stimuli. Proper regulation of associated pathways is critical to maintain cell health and function. Constitutive activation of transcription factor pathways has been implicated in tumors as it may block cellular functions such as apoptosis and lead to invasion and metastasis. One important transcription factor that stimulates gene expression in response to cytokines, UV radiation, and other stimuli is nuclear factor-kappa B (NFkB). To measure activation of the NFkB pathway, the CellSensor NFkB-bla ME-180 cell line (Life Technologies, Carlsbad, CA) that stably expresses beta-lactamase reporter gene under the regulation of a NF-kB response element was used. This assay allows measurement of the NFkB pathway activity induced by compounds in a ME-180 cell line. This system quantitates NF-kB activity using a FRET-based assay system where beta-lactamase expression disrupts FRET, allowing for fluorescent measurement of activity. This cell line has been used to screen the Tox21 10K compound library and to identify compounds that induce the NFkB pathway activity. The cytotoxicity of the Tox21 compound library against the NFkB-bla ME-180 cell line was tested in parallel by measuring cell viability using the CellTiter-Glo assay in the same wells.
Tox21 Assay Protocol Summary:
NFkB-bla ME-180 cells were dispensed at 2,000 cells/6 uL of assay medium per well into black wall/clear-bottom 1536-well plates using a Multidrop Combi (ThermoFisher Scientific, Waltham, MA) dispenser. After the assay plates were incubated at 37 C and 5% CO2 for an overnight, 23 nL of compounds dissolved in DMSO, positive controls or DMSO only was transferred to the assay plate by a Pintool station (Kalypsys, San Diego, CA). The assay plates were incubated at 37 C and 5% CO2 for 5 hr. One uL of LiveBLAzer B/G FRET substrate (Life Technologies) was added using a Flying Reagent Dispenser (Aurora Discovery, San Diego, CA) and the plates were incubated at room temperature for 1.5 hr. Fluorescence intensity (405 nm excitation, 460 nm and 530 nm emissions) was measured using an Envision plate reader (PerkinElmer, Shelton, CT). For cytotoxicity, 3 ul/well of CellTiter-Glo reagent was added into the assay plates using an FRD. After 30 min incubation at room temperature, the luminescence intensity was measured using a ViewLux plate reader (PerkinElmer).

Structure (SMILES)	outcome
Cc1ccccc1O	inactive
NCCc1ccc(O)cc1	inactive
O=c1n(Cl)c(=O)n(Cl)c(=O)n1Cl	inactive
C1CC2OC2CC1C1CO1 (stereo not given)	inactive
CC(C)C1(C)N=C(c2nc3ccccc3cc2C(=O)O)NC1=O (stereo not given)	inactive
Cc1[nH]c(=O)n(C(C)(C)C)c(=O)c1Cl	inactive
CCC12COCN1COC2	inactive
CCOP(=S)(OCC)SCCSCC	inactive
ClCCBr	inactive
O=C1CCCN1	inactive
CCCCCCCCCCCC#N	inactive
CCC(C)(CC)c1cc(NC(=O)c2c(OC)cccc2OC)on1	inactive
CCCC1COC(Cn2cncn2)(c2ccc(Cl)cc2Cl)O1 (stereo not given)	inactive
O=[N+]([O-])c1ccc(Oc2ccc(Cl)cc2Cl)cc1	inactive
Nc1ccc(Cc2ccc(N)cc2)cc1	inactive
CCC[CH2][Sn]([Cl])([Cl])[Cl]	inactive
ClCc1cccnc1	inactive
CCOP(=S)(OCC)Oc1cnc2ccccc2n1	inactive
Cc1cc(Cl)ccc1O	inactive
CC(C)N1C(=O)c2ccccc2NS1(=O)=O	inactive

Structure (SMILES)	outcome
COC(=O)c1ccccc1N	inactive
CN=C=S	inactive
O=[N+]([O-])c1ccc([As](=O)(O)O)cc1	inactive
CCN(CC)CCO	inactive
C1CN2CCN1CC2	inactive
Cc1ccc([N+](=O)[O-])cc1C	inactive
O=c1ccc(=O)[nH][nH]1	inactive
CC(C)(C)C(O)(CCc1ccc(Cl)cc1)Cn1cncn1 (stereo not given)	inactive
COC(=O)NC(=S)Nc1ccccc1NC(=S)NC(=O)OC	inactive
CCNc1nc(NC(C)C)nc(SC)n1	inactive
CC(C)(C)OOC(C)(C)C	inactive
Cc1cc(-c2cc(C)c(N)c(C)c2)cc(C)c1N	inactive
CC(C)NC(=O)N1CC(=O)N(c2cc(Cl)cc(Cl)c2)C1=O	inactive
CCOC(=O)c1ccccc1C(=O)OCC	inactive
Oc1ccccc1Cl	inactive
COc1ccc2c3c1O[C@H]1[C@@H](O)C=C[C@H]4[C@@H](C2)N(C)CC[C@@]341	inactive
CCc1cccc(C)c1N(C(=O)CCl)C(C)COC (stereo not given)	inactive
Nc1ccc(Br)cc1	inactive
CN(N=O)c1ccccc1	inactive
CC(C)OC(=O)Nc1ccccc1	inactive
